Experiment [1] deals with Vero E6 infected with SARS-CoV-2. The experiment in a line: morphology score (similarity to uninfected cells); higher = more like uninfected cells. The conditions noted are these: 24 h.
The test system is the same in experiment [2]. Put plainly: SARS-CoV-2 infection rate relative to infected DMSO; higher = more infection, active = 60 or less. The conditions noted are these: 24 h.

In experiment [1], `Cc1cc(O)cc(C)c1Cl` [chloroxylenol] (10 µM) yielded a morphology score of 0.0293. Besides, in experiment [2], the SARS-CoV-2 infection rate was 99% (inactive).

The compound `CC1=C(C)C(=O)C(C(CCCCCC(=O)O)c2ccccc2)=C(C)C1=O` (stereo not given) [seratrodast] (10 µM) showed a morphology score in experiment [1] of 0.0459. The SARS-CoV-2 infection rate in experiment [2] was 100% (inactive).

`O=C(Nc1ccc([N+](=O)[O-])cc1O)Nc1ccccc1Br` (0.833333 µM) gave a morphology score in experiment [1] of 0.0726. The SARS-CoV-2 infection rate in experiment [2] is 103% (inactive).

The compound `CCOC(=O)[C@H]1O[C@@H]1C(=O)N[C@@H](CC(C)C)C(=O)NCCC(C)C` [aloxistatin] (10 µM) showed a morphology score in experiment [1] of 0.331. The SARS-CoV-2 infection rate in experiment [2] is 90% (inactive).

In experiment [1], `O=C(/C=C/c1ccc(O)c(O)c1)O[C@H](Cc1ccc(O)c(O)c1)C(=O)O` [rosmarinic-acid] (10 µM) had a morphology score of 0.152. For the same compound, the SARS-CoV-2 infection rate in experiment [2] was 94.5% (inactive).

`O=C(O)c1ccccc1Nc1cccc(C(F)(F)F)c1` [flufenamic-acid] (10 µM) registered a morphology score in experiment [1] of 0.156. In addition, in experiment [2], the SARS-CoV-2 infection rate was 99.5% (inactive).

On to `CCn1cc(C(=O)O)c(=O)c2cnc(N3CCNCC3)nc21` [pipemidic-acid] (10 µM), for which the morphology score in experiment [1] was 0.136. In addition, the SARS-CoV-2 infection rate in experiment [2] was 102% (inactive).

With `O=c1c(O)c(-c2ccc(O)cc2)oc2cc(O)cc(O)c12` [kaempferol] (10 µM), in experiment [1], the morphology score was 0.215. Further, the SARS-CoV-2 infection rate in experiment [2] was 108% (inactive).

Take `COC(=O)c1ccc(N2CCN(C)CC2)c(NC(=O)c2cccc(OC)c2)c1` (10 µM): the morphology score in experiment [1] was 0.142. The SARS-CoV-2 infection rate in experiment [2] is 105% (inactive).

In experiment [1], `CN(C(=O)c1ccc(F)cc1C(F)(F)F)C1CCN(c2nnc(-c3ccnn3C)c3ccccc23)CC1` [taladegib] (10 µM) displayed a morphology score of 0.0832. The SARS-CoV-2 infection rate in experiment [2] was 102% (inactive).

Consider `COc1cc(N)c(Cl)cc1C(=O)OCCCN1CCCCC1` (10 µM), for which, in experiment [1], the morphology score worked out at 0.0833. In addition, in experiment [2], the SARS-CoV-2 infection rate is 100% (inactive).

With `COc1cc(OC)c(OC)cc1C=O` [asaraldehyde] (10 µM), the morphology score in experiment [1] was -0.0171. Also, the SARS-CoV-2 infection rate in experiment [2] was 110% (inactive).

In turn, `N=C(N)NC(=N)Nc1ccccc1` [1-phenylbiguanide] (10 µM) yielded a morphology score in experiment [1] of 0.219. The SARS-CoV-2 infection rate in experiment [2] is 86.5% (inactive).

For `C[N+]1(C)CCC(=C(c2ccccc2)c2ccccc2)CC1` [diphemanil] (10 µM), in experiment [1], the morphology score was -0.00596. Moreover, the SARS-CoV-2 infection rate in experiment [2] was 95.5% (inactive).

As to `CNC(=O)c1ccc(C)c(-n2c(C)cc(OCc3ccc(F)cc3F)c(Br)c2=O)c1` (0.833333 µM), in experiment [1], the morphology score was -0.158. Further, the SARS-CoV-2 infection rate in experiment [2] is 116% (inactive).

In turn, `CC(=O)NC[C@H]1CN(c2ccc(-c3ccc(CNCc4cnn[nH]4)cc3)c(F)c2)C(=O)O1` [radezolid] (10 µM) yielded a morphology score in experiment [1] of 0.0332. Moreover, the SARS-CoV-2 infection rate in experiment [2] is 110% (inactive).

Turning to `CC(C)(C)c1ccc(C(O)CCCN2CCC(C(O)(c3ccccc3)c3ccccc3)CC2)cc1` (stereo not given) [terfenadine] (10 µM), the morphology score in experiment [1] was 0.133. Moreover, in experiment [2], the SARS-CoV-2 infection rate was 96% (inactive).

As for `COc1ccccc1OC(=O)c1ccccc1OC(C)=O` [guacetisal] (10 µM), the morphology score in experiment [1] amounted to 0.0562. Moreover, the SARS-CoV-2 infection rate in experiment [2] is 101% (inactive).

`Cc1nnc(NS(=O)(=O)c2ccc(N)cc2)s1` [sulfamethizole] (10 µM) gave a morphology score in experiment [1] of 0.0585. In experiment [2], the SARS-CoV-2 infection rate was 108% (inactive).

With `O=S1(=O)OC(c2ccc(O)cc2)(c2ccc(O)cc2)c2ccccc21` [phenolsulfonphthalein] (10 µM), in experiment [1], the morphology score came out at 0.1. Besides, the SARS-CoV-2 infection rate in experiment [2] is 105% (inactive).

Consider `COc1cccc2c1C(=O)c1c(O)c3c(c(O)c1C2=O)C[C@@](O)(C(C)=O)C[C@@H]3O[C@H]1C[C@H](N)[C@H](O)[C@H](C)O1` [daunorubicin] (10 µM), for which the morphology score in experiment [1] is -0.0163. Besides, the SARS-CoV-2 infection rate in experiment [2] is 106% (inactive).

In experiment [1], `COc1cc(NC(=O)c2ccccn2)ccc1Cl` (10 µM) gave a morphology score of 0.133. In addition, the SARS-CoV-2 infection rate in experiment [2] is 96.5% (inactive).

As to `NC(=O)CCCCC1CCSS1` (stereo not given) [lipoamide] (10 µM), the morphology score in experiment [1] was -0.0248. For the same compound, in experiment [2], the SARS-CoV-2 infection rate was 108% (inactive).

In experiment [1], `O=C1OC(OC(=O)c2cccnc2Nc2cccc(C(F)(F)F)c2)c2ccccc21` (stereo not given) [talniflumate] (10 µM) registered a morphology score of -0.0899. Moreover, the SARS-CoV-2 infection rate in experiment [2] was 108% (inactive).

Turning to `Cc1cc(OCc2nc(-c3ccccc3Cl)cs2)ccc1OCC(=O)O` [GPR120-modulator-1] (10 µM), in experiment [1], the morphology score was -0.0706. The SARS-CoV-2 infection rate in experiment [2] is 100% (inactive).

For the compound `CC(=O)[C@H]1CC[C@H]2[C@@H]3CC=C4C[C@@H](O)CC[C@]4(C)[C@H]3CC[C@]12C` [pregnenolone] (10 µM), the morphology score in experiment [1] is -0.283. Moreover, in experiment [2], the SARS-CoV-2 infection rate is 112% (inactive).

In turn, `CC(C)(C)CC(C)(C)c1ccc(O)c(Cc2ccc(Cl)cc2Cl)c1` [clofoctol] (10 µM) had a morphology score in experiment [1] of 0.121. Besides, the SARS-CoV-2 infection rate in experiment [2] was 94% (inactive).

In experiment [1], `C[C@H](Nc1cc(NS(=O)(=O)N2CCC2)nc(SCc2cccc(F)c2F)n1)[C@@H](O)CO` (10 µM) returned a morphology score of 0.112. The SARS-CoV-2 infection rate in experiment [2] is 99% (inactive).

`CC[C@H]1OC(=O)[C@H](C)[C@@H](O[C@H]2C[C@@](C)(OC)[C@@H](O)[C@H](C)O2)[C@H](C)[C@@H](O[C@@H]2O[C@H](C)C[C@H](N(C)C)[C@H]2O)[C@](C)(O)C[C@@H](C)C(=O)[C@H](C)[C@@H](O)[C@]1(C)O` [erythromycin] (10 µM) gave a morphology score in experiment [1] of -0.171. For the same compound, in experiment [2], the SARS-CoV-2 infection rate was 102% (inactive).

Compound `CC1(C)CC(=O)C(C2C3=C(CC(C)(C)CC3=O)Oc3ccccc32)C(=O)C1` (stereo not given) (10 µM) came in with a morphology score in experiment [1] of 0.28. The SARS-CoV-2 infection rate in experiment [2] is 98% (inactive).

(Values after the supplement of paper PMC13380429.)
